# Experimental data taken from PMC5540273 (PLoS ONE, 2017).
# Columns and labels:
# Details in all cases: concentration: 1 μM, replicates: in singlicate; n = 1
# [1] = tested on: T1, RSK2(Kin.Dom.2-C-terminal)
# T1 construct: gene RPS6KA3
# [2] = tested on: T2, RSK3(Kin.Dom.1-N-terminal)
# T2 construct: gene RPS6KA2
# [3] = tested on: T3, RSK3(Kin.Dom.2-C-terminal)
# T3 construct: gene RPS6KA2
# [4] = tested on: T4, RSK4(Kin.Dom.1-N-terminal)
# T4 construct: gene RPS6KA6
# [5] = tested on: T5, RSK4(Kin.Dom.2-C-terminal)
# T5 construct: gene RPS6KA6
# [6] = tested on: S6K1
# [7] = tested on: SBK1
# [8] = tested on: SGK2
# [9] = tested on: SGK3
# [10] = tested on: SGK
# [11] = tested on: SIK2
# [12] = tested on: SIK
# [13] = tested on: SLK
# [14] = tested on: T6, SNARK
# T6 construct: gene NUAK2
# [15] = tested on: SNRK
# [16] = tested on: SRC
# [17] = tested on: SRMS
# [18] = tested on: SRPK1
# [19] = tested on: SRPK2
# [20] = tested on: SRPK3
# 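Also: KINOMEscan kinase panel screen.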
SMILES,%Inh [1] [%],%Inh [2] [%],%Inh [3] [%],%Inh [4] [%],%Inh [5] [%],%Inh [6] [%],%Inh [7] [%],%Inh [8] [%],%Inh [9] [%],%Inh [10] [%],%Inh [11] [%],%Inh [12] [%],%Inh [13] [%],%Inh [14] [%],%Inh [15] [%],%Inh [16] [%],%Inh [17] [%],%Inh [18] [%],%Inh [19] [%],%Inh [20] [%]
Cn1ccc2ncnc(Oc3ccc(Nc4nc5ccccc5[nH]4)cc3)c21,0,0,0,0,0,0,0,0,0,0,10,0,14,0,0,3,0,0,7,0
Cc1c(Cn2ccn3c(=O)cc(N4CCOCC4)nc23)cccc1C(F)(F)F [GSK2289044],23,0,6,0,11,0,14,0,4,0,0,0,13,5,0,0,0,12,0,0
Cc1cccc(-c2nc(Nc3ccncc3)c3ccccc3n2)n1 [GW855857],50,0,0,0,9,0,0,0,0,0,0,4,18,0,0,20,0,0,54,15
COc1cc2ncn(-c3cc(OCC4CCCO4)c(C(N)=O)s3)c2cc1OC (stereo not shown) [GSK204607],0,9,2,0,22,0,0,0,0,0,93.5,0,96.3,39,0,0,0,28,11,0
O=C(Nc1n[nH]c2nc(-c3nccs3)c(Br)cc12)C1CCCC1 [SB-742609],0,0,0,0,1,19,12,0,0,7,0,5,7,0,0,0,0,0,0,13
Cc1cc(NCC(c2ccccc2)c2ccccc2)nc(NCc2ccc(C(F)(F)F)cc2)n1 [GW497681],4,0,1,0,28,0,0,0,6,0,0,0,0,0,0,0,0,0,22,0
Cc1nnc(-c2ccc3occ(-c4ccc(S(C)=O)cc4)c3c2)[nH]1 (stereo not shown),5,0,7,0,36,4,0,5,17,1,19,7,50,11,0,9,0,27,0,0
Cl.O=C(Nc1cccc(-c2nn3ncccc3c2-c2ccnc(Nc3cccnc3)n2)c1)c1c(F)cccc1F [GSK312879],6,23,10,12,0,14,41,1,0,0,0,0,17,0,0,13,5,30,0,7
Cc1cccc(-c2nc(Nc3cccc(C(N)=O)c3)c3ccccc3n2)n1 [GW876019],49,2,27,0,9,8,0,0,0,0,63,14,14,0,0,0,33,17,23,4
Cc1csc(-c2nc(Nc3ccncc3)c3ccccc3n2)n1 [GW869640],45,15,3,44,40,32,51,0,13,39,1,4,22,26,20,8,25,0,0,39
CC1=C(C(=O)Nc2cc3cn[nH]c3cc2F)C(c2ccc(C(F)(F)F)cc2)CC(=O)N1 (stereo not shown) [GSK429286],0,22,0,0,18,14,22,4,4,0,0,0,1,80,0,0,0,0,0,0
O=C(Nc1ccc2c(c1)OCO2)NC1CCN(c2ccnc(Nc3ccc(F)cc3)n2)C1 (stereo not shown) [GSK1379724],0,0,0,0,0,6,13,0,0,0,0,0,10,0,0,0,0,0,0,5
COc1cc2ncnc(Nc3ccc4nc(-c5ccccc5)[nH]c4c3)c2cc1OC.Cl [GW282450],27,15,0,1,0,16,20,0,0,0,2,0,30,0,0,0,0,3,0,17
O=c1cc(N2CCOCC2)nc2n(Cc3cccc(Cl)c3Cl)ccn12 [GSK2286295],8,0,28,0,1,0,9,14,9,22,0,0,17,0,0,3,0,34,0,0
CC(C)(C)c1ccc(C(=O)Nc2cn3cc(Cl)ccc3n2)cc1,28,0,23,45,22,0,0,6,0,8,0,4,24,0,0,0,0,0,0,0
Clc1cc(Cl)cc(Nc2ccnc(Nc3cc(Cl)cc(Cl)c3)n2)c1 [GSK175726],7,0,4,13,22,0,9,0,13,3,0,8,8,10,0,49,11,0,0,0
Cc1ccc(NC(=O)Nc2cc(C(C)(C)C)nn2-c2ccccc2)cc1 [GSK1014915],0,18,11,0,44,10,7,8,0,0,4,0,44,0,0,2,0,21,0,2
Cc1cc(-c2ccc3c(c2)CC[C@@H](N[C@@H](C)c2ccccc2)C3)cnc1N.Cl [GW412617],47,15,0,23,0,4,17,0,0,2,3,12,29,8,0,4,0,24,0,9
Fc1cc(Cl)ccc1Nc1ccnc2cc(I)ccc12 [GW551191],32,0,0,0,87,4,19,4,0,8,49,29,0,0,0,0,0,7,0,8
O=C(O)COc1ncnc2cc(-c3ccc4[nH]ncc4c3)sc12,0,26,29,23,15,0,45,9,35,4,0,8,0,13,11,0,8,0,0,1
Cl.c1ccc(-c2n[nH]cc2-c2ccnc(-c3ccc(CN4CCOCC4)cc3)c2)nc1 [GW776245],22,0,0,13,49,0,0,0,0,0,0,23,0,0,0,15,0,0,0,41
COc1ccc(CNC(=O)NC2CCN(c3ccnc(Nc4cc(OC)c(OC)c(OC)c4)n3)C2)cc1 (stereo not shown) [GSK1379748],15,0,21,0,5,0,0,0,0,0,0,0,0,25,0,14,0,11,31,0
Cc1ccccc1-n1cnc2c(N)ncnc21 [SKF-97510],0,0,8,0,18,0,0,0,0,0,0,0,100,0,0,13,0,0,0,0
O=S(=O)(c1ccc(-c2ccnc3[nH]ccc23)cc1)N1CCCC1 [GSK846226],0,0,38,0,35,5,4,0,0,0,0,0,0,16,0,0,0,60,0,3
CCn1c(-c2cccnc2O)nc2cnccc21 [SB-736715],1,0,13,0,15,5,0,0,0,0,0,0,0,0,0,0,0,0,0,20
Cc1cccc(-c2nc(Nc3ccc4[nH]ncc4c3)c3ccccc3n2)n1 [GW857175],23,14,1,35,15,26,5,6,9,25,0,0,16,15,10,28,25,16,0,28
Cc1ccc(NC(=O)Nc2cccc(Cl)c2)cc1-c1ccc(C(=O)Nc2ccncc2)cc1 [GSK1398468],0,5,1,0,16,0,26,0,22,0,0,5,6,0,2,0,0,0,0,0
CC(C)(C)c1ccc(C(=O)Nc2cn3cc(-c4cccnc4)ccc3n2)cc1,0,13,36,4,47,11,23,0,13,0,25,22,19,5,20,3,0,15,0,0
Cc1cccc(-c2cc(Nc3ccncc3)c3ccccc3n2)n1 [GSK223675],0,5,10,0,21,0,3,0,0,0,0,0,0,0,0,0,0,5,0,0
